Results as given in the supplement of paper PMC10849652.
Targets with a hit are over-represented here; the source holds about 7,900 in all. About 0.6% of all pairs of compound and target were hits. Unmarked numbers belong to inactive results.

Experiments:
Assay in all cases: log2 fold change, soluble protein after heating vs DMSO (PISA); higher = thermal stabilisation; K562 cells, 10 uM, 30 min; active = over 0.2 and 3.5 SD of the protein, either way, in both replicates (recomputed)
[1] = compound: Cc1ccc(NC(=O)c2ccc(CN3CC[C@H](N(C)C)C3)c(C(F)(F)F)c2)cc1Nc1nccc(-c2cncnc2)n1 [bafetinib]
Outline: (§1)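 K562 cells at 2×10^6 cells/mL were given 10 μM compound for 30 min. Aliquots then went through 3 min of heating across 48°C-58°C, were pooled, and were extracted in PBS with 0.5% NP-40 at 4°C, and the supernatant after 21,000xg for 90 min was quantified by TMTpro 16plex LC-MS/MS with channel sums equalised. Thermal stability relative to control samples, from duplicates, is given as log2 fold change.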

[2] = compound: Cc1cccc(CC(=O)N2CCc3c2ccc(-c2cn(C)c4ncnc(N)c24)c3F)n1
Outline: as §1

[3] = compound: Cc1cn(-c2cc(NC(=O)c3ccc(C)c(Nc4nccc(-c5cccnc5)n4)c3)cc(C(F)(F)F)c2)cn1 [nilotinib]
Outline: as §1

[4] = compound: Cc1nc(Nc2n[nH]c3c2CN(C(=O)N[C@H](CN(C)C)c2ccccc2)C3(C)C)c2sccc2n1
Outline: as §1

[5] = compound: Cc1nc(Nc2ncc(C(=O)Nc3c(C)cccc3Cl)s2)cc(N2CCN(CCO)CC2)n1 [dasatinib]
Outline: as §1

[6] = compound: Cc1ncc(-c2ccnc(Nc3ccc(S(C)(=O)=O)cc3)n2)n1C(C)C
Outline: as §1

[7] = compound: Cn1cc(-c2ccc3c(c2)CCN3C(=O)Cc2cccc(C(F)(F)F)c2)c2c(N)ncnc21
Outline: as §1

[8] = compound: Cn1cc(-c2ccc3nnc(C(F)(F)c4ccc5ncccc5c4)n3n2)cn1
Outline: as §1

[9] = compound: Cn1cncc1[C@@](N)(c1ccc(Cl)cc1)c1ccc2c(c1)c(-c1cccc(Cl)c1)cc(=O)n2C [tipifarnib]
Outline: as §1

[10] = compound: FC(F)(F)c1ccc(/C=C/c2nc(COc3ccc(CCCCn4ccnn4)cc3)co2)cc1 [mubritinib]
Outline: as §1

UniProt Q9NR45, sequence (Q9NR45 whole entry, looked up): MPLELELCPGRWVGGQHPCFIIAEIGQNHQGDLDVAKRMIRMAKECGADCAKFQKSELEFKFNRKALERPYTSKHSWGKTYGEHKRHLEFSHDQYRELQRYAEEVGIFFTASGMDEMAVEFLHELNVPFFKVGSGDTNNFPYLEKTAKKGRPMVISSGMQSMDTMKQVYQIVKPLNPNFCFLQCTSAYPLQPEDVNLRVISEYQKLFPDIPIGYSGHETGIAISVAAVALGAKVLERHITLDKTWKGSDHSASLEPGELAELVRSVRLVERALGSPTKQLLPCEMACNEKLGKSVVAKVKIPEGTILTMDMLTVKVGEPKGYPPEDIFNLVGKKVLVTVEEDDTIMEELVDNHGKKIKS
UniProt Q96I59, sequence (Q96I59 whole entry, looked up): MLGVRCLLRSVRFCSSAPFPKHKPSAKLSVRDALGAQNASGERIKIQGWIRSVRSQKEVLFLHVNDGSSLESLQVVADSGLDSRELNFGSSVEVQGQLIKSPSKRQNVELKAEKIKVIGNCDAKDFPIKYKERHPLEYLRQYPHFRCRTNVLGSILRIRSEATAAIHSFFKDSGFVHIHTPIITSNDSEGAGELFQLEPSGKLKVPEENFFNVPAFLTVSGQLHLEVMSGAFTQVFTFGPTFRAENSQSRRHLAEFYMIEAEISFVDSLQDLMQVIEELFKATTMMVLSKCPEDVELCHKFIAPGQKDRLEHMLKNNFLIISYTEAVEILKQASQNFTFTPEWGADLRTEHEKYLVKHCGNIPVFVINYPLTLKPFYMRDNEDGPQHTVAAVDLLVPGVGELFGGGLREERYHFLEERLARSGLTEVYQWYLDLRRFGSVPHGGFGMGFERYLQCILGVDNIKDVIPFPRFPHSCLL
UniProt Q9Y2I1, sequence (Q9Y2I1 whole entry, looked up): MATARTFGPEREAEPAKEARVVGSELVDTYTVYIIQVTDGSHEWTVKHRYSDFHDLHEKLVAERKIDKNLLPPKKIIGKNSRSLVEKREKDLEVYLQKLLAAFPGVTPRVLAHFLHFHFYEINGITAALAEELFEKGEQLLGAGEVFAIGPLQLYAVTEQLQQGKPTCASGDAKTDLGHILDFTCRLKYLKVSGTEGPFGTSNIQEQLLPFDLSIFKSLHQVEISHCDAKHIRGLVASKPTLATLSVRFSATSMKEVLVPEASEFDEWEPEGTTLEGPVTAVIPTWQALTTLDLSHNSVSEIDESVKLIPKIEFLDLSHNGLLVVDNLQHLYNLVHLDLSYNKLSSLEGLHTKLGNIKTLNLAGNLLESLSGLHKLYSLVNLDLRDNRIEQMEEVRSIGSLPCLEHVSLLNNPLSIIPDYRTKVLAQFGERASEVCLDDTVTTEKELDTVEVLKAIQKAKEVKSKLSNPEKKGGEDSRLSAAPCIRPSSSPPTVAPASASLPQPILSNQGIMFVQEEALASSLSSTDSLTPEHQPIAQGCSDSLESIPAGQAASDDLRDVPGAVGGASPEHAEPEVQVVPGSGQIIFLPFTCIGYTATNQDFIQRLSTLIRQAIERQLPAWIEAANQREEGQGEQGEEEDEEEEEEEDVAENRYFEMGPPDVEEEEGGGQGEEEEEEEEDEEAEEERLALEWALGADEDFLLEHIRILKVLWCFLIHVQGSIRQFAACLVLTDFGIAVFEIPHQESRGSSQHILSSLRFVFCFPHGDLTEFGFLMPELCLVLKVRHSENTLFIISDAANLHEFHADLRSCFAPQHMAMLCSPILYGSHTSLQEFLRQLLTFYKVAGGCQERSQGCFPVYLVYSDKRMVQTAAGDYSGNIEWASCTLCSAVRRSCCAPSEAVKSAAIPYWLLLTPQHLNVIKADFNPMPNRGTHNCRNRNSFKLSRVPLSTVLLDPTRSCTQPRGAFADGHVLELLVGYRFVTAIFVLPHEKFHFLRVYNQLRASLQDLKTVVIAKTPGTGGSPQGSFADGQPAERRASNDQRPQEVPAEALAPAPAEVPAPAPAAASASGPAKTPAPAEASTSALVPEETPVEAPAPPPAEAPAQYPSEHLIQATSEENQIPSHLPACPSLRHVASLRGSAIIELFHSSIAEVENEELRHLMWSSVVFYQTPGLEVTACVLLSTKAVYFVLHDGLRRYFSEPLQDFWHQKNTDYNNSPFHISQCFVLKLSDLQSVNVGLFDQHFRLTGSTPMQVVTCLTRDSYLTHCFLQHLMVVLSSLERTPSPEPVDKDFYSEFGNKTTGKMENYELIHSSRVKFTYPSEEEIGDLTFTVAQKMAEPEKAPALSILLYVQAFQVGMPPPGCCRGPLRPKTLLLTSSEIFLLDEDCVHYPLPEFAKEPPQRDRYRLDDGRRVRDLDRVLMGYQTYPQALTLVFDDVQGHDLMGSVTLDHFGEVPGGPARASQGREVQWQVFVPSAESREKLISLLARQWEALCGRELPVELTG
UniProt Q8NCF5, sequence (Q8NCF5 whole entry, looked up): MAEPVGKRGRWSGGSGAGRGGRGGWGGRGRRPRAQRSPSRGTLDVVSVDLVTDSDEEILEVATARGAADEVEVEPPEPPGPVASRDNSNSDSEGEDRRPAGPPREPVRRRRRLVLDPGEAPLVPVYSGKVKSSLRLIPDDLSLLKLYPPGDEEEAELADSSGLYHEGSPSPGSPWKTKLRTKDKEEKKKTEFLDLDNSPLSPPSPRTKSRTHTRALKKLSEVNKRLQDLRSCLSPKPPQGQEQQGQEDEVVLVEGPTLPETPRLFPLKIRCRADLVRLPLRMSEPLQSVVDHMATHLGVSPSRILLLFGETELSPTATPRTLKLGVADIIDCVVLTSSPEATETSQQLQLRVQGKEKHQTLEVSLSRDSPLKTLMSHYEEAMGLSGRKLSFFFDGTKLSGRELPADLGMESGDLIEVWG
UniProt O00567, sequence (O00567 whole entry, looked up): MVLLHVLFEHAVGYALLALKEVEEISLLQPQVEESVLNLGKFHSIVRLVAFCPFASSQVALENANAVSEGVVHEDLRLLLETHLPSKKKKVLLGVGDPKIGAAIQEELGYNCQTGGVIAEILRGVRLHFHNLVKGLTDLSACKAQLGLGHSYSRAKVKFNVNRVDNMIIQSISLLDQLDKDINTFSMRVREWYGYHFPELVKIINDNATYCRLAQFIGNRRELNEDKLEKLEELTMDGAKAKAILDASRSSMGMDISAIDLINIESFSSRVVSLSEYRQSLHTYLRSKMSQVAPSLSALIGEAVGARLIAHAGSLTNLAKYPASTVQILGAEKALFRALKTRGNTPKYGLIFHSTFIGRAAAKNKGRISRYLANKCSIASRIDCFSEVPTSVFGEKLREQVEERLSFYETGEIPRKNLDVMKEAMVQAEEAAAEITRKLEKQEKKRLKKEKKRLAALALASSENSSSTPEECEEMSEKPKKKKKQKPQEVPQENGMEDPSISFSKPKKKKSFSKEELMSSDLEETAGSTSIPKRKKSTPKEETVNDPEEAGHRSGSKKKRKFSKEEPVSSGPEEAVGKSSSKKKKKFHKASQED
UniProt Q9BRA0, sequence (Q9BRA0 whole entry, looked up): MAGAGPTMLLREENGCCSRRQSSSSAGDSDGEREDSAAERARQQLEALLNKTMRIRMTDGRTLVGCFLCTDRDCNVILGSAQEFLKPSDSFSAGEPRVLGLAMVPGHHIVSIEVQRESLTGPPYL
UniProt O43913, sequence (O43913 whole entry, looked up): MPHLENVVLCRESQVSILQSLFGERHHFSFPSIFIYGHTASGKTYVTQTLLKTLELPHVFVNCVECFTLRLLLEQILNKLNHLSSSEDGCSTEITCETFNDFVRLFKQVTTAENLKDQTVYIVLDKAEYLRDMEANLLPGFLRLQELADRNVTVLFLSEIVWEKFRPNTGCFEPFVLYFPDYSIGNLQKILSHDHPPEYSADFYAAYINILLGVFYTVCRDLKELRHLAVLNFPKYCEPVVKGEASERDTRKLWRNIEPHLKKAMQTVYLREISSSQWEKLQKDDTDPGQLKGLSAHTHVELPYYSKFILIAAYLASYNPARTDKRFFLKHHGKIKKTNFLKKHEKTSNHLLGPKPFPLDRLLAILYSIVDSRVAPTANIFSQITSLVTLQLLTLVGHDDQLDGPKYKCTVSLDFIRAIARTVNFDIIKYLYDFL
UniProt P30419, sequence (P30419 whole entry, looked up): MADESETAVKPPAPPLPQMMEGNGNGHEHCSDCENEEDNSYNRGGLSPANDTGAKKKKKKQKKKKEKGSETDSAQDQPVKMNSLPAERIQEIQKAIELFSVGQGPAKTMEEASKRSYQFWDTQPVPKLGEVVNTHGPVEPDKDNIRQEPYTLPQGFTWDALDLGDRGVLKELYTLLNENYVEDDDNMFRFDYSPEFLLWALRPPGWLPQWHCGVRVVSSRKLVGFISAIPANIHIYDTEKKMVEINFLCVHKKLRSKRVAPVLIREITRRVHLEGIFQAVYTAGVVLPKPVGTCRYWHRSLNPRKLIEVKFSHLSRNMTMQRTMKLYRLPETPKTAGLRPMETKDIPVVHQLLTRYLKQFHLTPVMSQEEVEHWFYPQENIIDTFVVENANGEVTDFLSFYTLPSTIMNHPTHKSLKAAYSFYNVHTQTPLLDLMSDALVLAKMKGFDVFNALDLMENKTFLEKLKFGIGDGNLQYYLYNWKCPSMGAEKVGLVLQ
UniProt Q9BWT6, sequence (Q9BWT6 whole entry, looked up): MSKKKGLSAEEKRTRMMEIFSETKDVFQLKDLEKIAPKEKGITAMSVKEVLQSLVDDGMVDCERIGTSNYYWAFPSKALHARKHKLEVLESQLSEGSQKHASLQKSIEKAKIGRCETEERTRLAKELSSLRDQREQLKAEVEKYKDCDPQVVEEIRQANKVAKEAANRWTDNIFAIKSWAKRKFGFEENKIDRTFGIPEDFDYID
UniProt Q69YL0, sequence (Q69YL0 whole entry, looked up): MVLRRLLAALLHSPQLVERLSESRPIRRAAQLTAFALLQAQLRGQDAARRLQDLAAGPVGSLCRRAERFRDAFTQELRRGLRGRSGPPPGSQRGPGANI
UniProt P68402, sequence (P68402 whole entry, looked up): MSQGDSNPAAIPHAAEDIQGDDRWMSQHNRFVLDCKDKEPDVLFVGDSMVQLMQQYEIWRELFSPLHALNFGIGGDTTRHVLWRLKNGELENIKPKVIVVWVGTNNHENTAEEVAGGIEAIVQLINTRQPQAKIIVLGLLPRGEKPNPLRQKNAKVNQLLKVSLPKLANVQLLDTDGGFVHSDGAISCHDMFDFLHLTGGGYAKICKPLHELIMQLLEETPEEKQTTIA

| Target | log2 fold change [1] | log2 fold change [2] | log2 fold change [3] | log2 fold change [4] | log2 fold change [5] | log2 fold change [6] | log2 fold change [7] | log2 fold change [8] | log2 fold change [9] | log2 fold change [10] |
| --- | --- | --- | --- | --- | --- | --- | --- | --- | --- | --- |
| MON1B (UniProt Q7L1V2) | -0.071 | 0.004 | 0.025 | 0.015 | -0.099 | -0.048 | 0.038 | 0.012 | -0.011 | 0.065 |
| MRPL34 (UniProt Q9BQ48) | 0.176 | 0.035 | -0.083 | 0.248 | 0.065 | -0.064 | -0.142 | -0.048 | 0.058 | 0.032 |
| NAA38 isoform 2 (UniProt Q9BRA0) | 0 | -0.019 | -0.128 | 0.052 | -0.051 | -0.066 | 0.028 | -0.047 | -0.039 | -0.03 |
| NQO1 (UniProt P15559) | 0.025 | 0.365 (active) | -0.001 | 0.003 | -0.033 | -0.022 | 0.049 | 0.291 (active) | -0.089 | 0.025 |
| OSTM1 (UniProt Q86WC4) | -0.208 | 0.091 | 0.044 | 0.017 | -0.086 | -0.068 | 0.076 | 0.029 | 0.008 | -0.048 |
| NMT1 (UniProt P30419) | 0.064 | -0.026 | 0.049 | 0.06 | -0.012 | -0.003 | 0.026 | -0.001 | -0.026 | 0.076 |
| NFX1 (UniProt Q12986) | -0.044 | -0.026 | -0.042 | 0.075 | 0.085 | -0.011 | 0.07 | -0.15 | 0.131 | -0.096 |
| MON2 isoform 5 (UniProt Q7Z3U7) | -0.001 | 0.026 | -0.053 | -0.012 | -0.132 | 0.082 | 0.008 | 0.006 | -0.071 | -0.03 |
| NARS2 (UniProt Q96I59) | -0.108 | 0.034 | -0.063 | 0.069 | -0.05 | 0.005 | 0.084 | 0.047 | -0.004 | -0.009 |
| NCKAP1 isoform 2 (UniProt Q9Y2A7) | -0.028 | 0.08 | -0.016 | -0.045 | -0.096 | -0.04 | 0.04 | -0.004 | -0.005 | 0.002 |
| MNAT1 (UniProt P51948) | -0.072 | 0.011 | -0.033 | 0.023 | -0.002 | -0.031 | 0.018 | 0 | 0.025 | 0.032 |
| NCBP2AS2 (UniProt Q69YL0) | -0.504 (active) | -0.018 | 0 | 0.045 | -0.021 | 0.031 | 0.002 | 0.021 | -0.001 | 0.006 |
| NANS (UniProt Q9NR45) | 0.04 | 0.05 | 0.069 | -0.007 | -0.018 | -0.018 | 0.05 | -0.017 | -0.067 | -0.023 |
| PAFAH1B2 (UniProt P68402) | -0.025 | 0.035 | 0.067 | -0.121 | -0.011 | -0.075 | 0.024 | 0.003 | 0.188 | 0.092 |
| MRPS9 (UniProt P82933) | 0.106 | 0.067 | -0.094 | 0.008 | -0.023 | -0.024 | -0.073 | 0.057 | -0.025 | 0.085 |
| NISCH (UniProt Q9Y2I1) | -0.053 | 0.053 | -0.138 | -0.158 | -0.233 | -0.324 | -0.002 | -0.02 | -0.03 | -0.009 |
| NOP56 (UniProt O00567) | 0.225 | -0.099 | 0.098 | -0.018 | 0.204 | -0.026 | -0.371 | -0.18 | 0.201 | -0.164 |
| NAPG (UniProt Q99747) | 0 | 0.128 | -0.057 | -0.157 | -0.133 | -0.011 | 0.034 | 0.033 | -0.094 | 0.062 |
| MRPS12 (UniProt O15235) | 0.269 | 0.146 | -0.161 | 0.073 | 0.062 | -0.024 | -0.045 | 0.111 | -0.082 | 0.143 |
| MSTO1 (UniProt Q9BUK6) | -0.03 | 0.028 | -0.057 | 0.033 | -0.174 | -0.005 | 0.064 | 0.037 | -0.096 | 0.011 |
| ORC5 (UniProt O43913) | 0.01 | 0.027 | 0.133 | -0.001 | -0.231 | -0.114 | 0.067 | 0.044 | 0.031 | 0.045 |
| NELFB isoform 2 (UniProt Q8WX92) | -0.088 | 0.046 | -0.135 | -0.123 | -0.189 | 0.05 | 0.032 | 0.014 | -0.081 | 0.03 |
| NRF1 isoform 4 (UniProt Q16656) | -0.057 | 0.023 | -0.099 | -0.152 | -0.123 | -0.042 | 0.054 | -0.096 | 0.022 | 0.035 |
| NELFA (UniProt Q9H3P2) | -0.145 | 0.027 | 0.032 | -0.311 | -0.112 | -0.152 | 0.015 | 0.018 | -0.141 | -0.034 |
| MYL12B (UniProt O14950) | -0.049 | 0.042 | 0.031 | 0.001 | 0.001 | -0.002 | 0.117 | -0.046 | -0.038 | 0.064 |
| OTUD4 (UniProt Q01804) | 0.069 | -0.016 | 0.037 | -0.039 | 0.046 | -0.077 | -0.082 | -0.09 | 0.064 | -0.024 |
| MND1 (UniProt Q9BWT6) | -0.168 | 0.042 | 0.032 | 0.003 | -0.037 | -0.015 | -0.056 | -0.132 | 0.04 | 0.043 |
| MRPS17 (UniProt Q9Y2R5) | 0.264 | -0.01 | -0.314 | 0.067 | -0.122 | -0.012 | -0.052 | 0.035 | -0.088 | 0.179 |
| MTHFD1 (UniProt P11586) | 0.077 | 0.096 | 0.214 (active) | -0.051 | -0.135 | 0.019 | 0.069 | 0.021 | -0.088 | 0.122 |
| NFATC2IP (UniProt Q8NCF5) | 0.065 | -0.029 | 0.001 | -0.153 | -0.096 | -0.146 | 0.097 | 0.049 | -0.003 | 0.051 |
